This passage reports growth inhibition results from PubChem BioAssay (NCI).

Test [1] in a line: NCI Yeast Anticancer Drug Screen. Data for the rad50 strain (AID 155).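 Note: 0% = growth of vehicle-only cultures of the same strain.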 The following applies: S. cerevisiae rad50 strain growth inhibition; at 50.0 µM; active compounds read high. Put shortly: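 Compounds were tested on a yeast strain with an engineered DNA damage repair alteration; the reported value is growth inhibition normalised to vehicle treatment.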
Test [2] can be described thus: NCI Yeast Anticancer Drug Screen. Data for the mec2-1 strain (AID 157). The following applies: S. cerevisiae mec2-1 strain, at 50.0 µM, active compounds read high. A digest of the protocol:
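Test agents were screened against the mec2-1 yeast strain, with defined DNA repair or cell cycle alteration. Growth was scored as inhibition against vehicle-only controls.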

Test [3] is described as follows: NCI Yeast Anticancer Drug Screen. Data for the sgs1 mgt1 strain (AID 161).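 Note: 0% = growth of cultures given vehicle only.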 The following applies: S. cerevisiae sgs1 mgt1 strain, at 50.0 µM, active compounds read high. A digest of the protocol: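 Genetically altered yeast, compound exposure, growth inhibition relative to vehicle.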
A short description of test [4]: NCI Yeast Anticancer Drug Screen. Data for the cln2 rad14 strain (AID 165).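 Note: 0% = growth equal to vehicle treated cultures.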 The following applies: S. cerevisiae cln2 rad14 strain, at 50.0 µM, active compounds read high. Put shortly: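 Growth of compound-exposed yeast (cln2 rad14 genotype) measured and expressed as inhibition relative to vehicle.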
A short description of test [5]: NCI Yeast Anticancer Drug Screen. Data for the bub3 strain (AID 167). The following applies: S. cerevisiae bub3 mutant strain, at 50.0 µM, active compounds read high. A digest of the protocol:
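Growth of a checkpoint-deficient yeast mutant is measured after compound exposure. Values represent inhibition relative to vehicle.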

Test [6] in a line: NCI Yeast Anticancer Drug Screen. Data for the mlh1 rad18 strain (AID 175). Conditions: S. cerevisiae mlh1 rad18 strain growth inhibition; at 50.0 µM; active compounds read high. Put shortly:
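In this whole-cell yeast screen, a strain with altered DNA damage repair is challenged with compound, and its growth is measured against matched vehicle-treated controls.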

The structures appear in SMILES notation. The panel holds about 79,000 compounds, 15% with a hit somewhere; the sample as a whole holds those more often. Values without a mark were called inactive. Active and inactive are the calls of the source. Cut-off read from the data, not from the text of the source: active = growth inhibition above about 70%; inactive = the rest.

As for `CN(C)B(B(N(C)C)N(C)C)N(C)C`, the growth inhibition in test [1] was 13.7%; in test [2], 17.4%; in test [3] it was 35.6%; in test [4], 22.4%; in test [5], 13.8%; in test [6], 34.8%.
Consider `COc1ccc(Cl)cc1[N+](=O)[O-]`, for which the growth inhibition in test [1] was 27.6%; in test [2] it was 3.15%; in test [3], -3.85%; in test [4] it was 9.5%; in test [5], 13.6%; in test [6], 18.2%.
In the case of `N#C[C@H](c1nc2ccccc2s1)c1nc2ccccc2nc1Cl`, the growth inhibition was 4.95% in test [1]; 6.85% in test [2]; 22.4% in test [3]; 1.45% in test [4]; 5.15% in test [5]; 5.25% in test [6].
In the case of `COCOc1ccc(C=O)cc1`, the growth inhibition in test [1] was 9.75%; in test [2], 13.1%; in test [3], -14.3%; in test [4], -4.6%; in test [5], -14.1%; in test [6] it was -5.65%.
Take `CCOC(=O)N1CCCCC1`: the growth inhibition in test [1] was -3.1%; in test [2] it was 5%; in test [3] it was 3.05%; in test [4], -16.1%; in test [5], -3.3%; in test [6], 5.95%.
On to `Nc1nc2c(ncn2-c2cccc(Cl)c2)c(=O)[nH]1`, for which the growth inhibition is -0.9% in test [1]; 16.5% in test [2]; 7.55% in test [3]; -7.5% in test [4]; 31.5% in test [5]; 13.8% in test [6].
For `CSc1nc(=S)c2[nH]c(Cl)nc2[nH]1`, the growth inhibition in test [1] is -1.8%; in test [2], 0.4%; in test [3] it was -6.9%; in test [4] it was -15.2%; in test [5] it was 16.4%; in test [6], 0.25%.
For the compound `O=[N+]([O-])c1cccc(N=Cc2ccc(Cl)cc2)c1`, the growth inhibition in test [1] was -29.9%; in test [2], -17.8%; in test [3], -62.5%; in test [4], -0.7%; in test [5] it was -0.05%; in test [6] it was -11.1%.
In the case of `CCOC(=O)/C(C#N)=C/c1ccc(O)c(OC)c1`, the growth inhibition is 30.4% in test [1]; -8.5% in test [2]; 4.95% in test [3]; 14.5% in test [4]; 12.6% in test [5]; 23.3% in test [6].
Turning to `COc1ccc2c(c1)s/c(=N/N)n2CCCS(=O)(=O)O`, the growth inhibition in test [1] is 5.5%; in test [2], -1.75%; in test [3], 20.9%; in test [4] it was 23.1%; in test [5], 5.4%; in test [6], 12.2%.
For `C1=NC(c2ccccc2)=CN(C2CCCCCCC2)C1(c1ccccc1)C1CCCCCCC1` (stereo unspecified), the growth inhibition is 40% in test [1]; 72.2% (active) in test [2]; 40.2% in test [3]; 45.6% in test [4]; 61.4% in test [5]; 50.4% in test [6].
For the compound `O=[N+]([O-])c1ccc(C2=NN(c3ccccc3)C(c3ccccc3)C2)cc1` (stereo unspecified), the growth inhibition in test [1] is 8%; in test [2], 3.1%; in test [3], 0.5%; in test [4], -5.9%; in test [5] it was 8.85%; in test [6] it was 4%.
For `CCc1nc(N)nc(N)c1-c1ccc(Cl)c(S(=O)(=O)O)c1`, the growth inhibition was -27.1% in test [1]; -26.1% in test [2]; -9.8% in test [3]; -13.4% in test [4]; -15.1% in test [5]; 1.85% in test [6].
Regarding `COc1cc(C2C(Cl)C(=O)N2NC(=O)c2ccc(N)cc2)cc(Br)c1O` (stereo unspecified), the growth inhibition in test [1] is 16.3%; in test [2], 0.95%; in test [3], 4.05%; in test [4], -38%; in test [5] it was 5.85%; in test [6] it was -11.2%.
`CCOC(=O)c1cc(=O)c2cccc(C)c2[nH]1`: the growth inhibition in test [1] is 2.3%; in test [2], 10.7%; in test [3], -0.95%; in test [4], -9.3%; in test [5], -2%; in test [6], 20.6%.
For `CCOC(=O)C(C)N1CCCCCCC1` (stereo unspecified), the growth inhibition in test [1] was -19.9%; in test [2], -13.5%; in test [3], -2.3%; in test [4] it was -26.2%; in test [5], -6.15%; in test [6], -0.8%.
Take `N#CC(C#N)=C1CCNCC1`: the growth inhibition in test [1] is -12.8%; in test [2], -5.5%; in test [3] it was -6.3%; in test [4] it was -8.35%; in test [5], 3.65%; in test [6] it was 0.9%.
Regarding `O=S(=O)(CCN1CCCCC1)c1ccc(F)cc1`, the growth inhibition in test [1] is 21.4%; in test [2] it was -12.5%; in test [3], 3.05%; in test [4], -10.8%; in test [5] it was 2.4%; in test [6] it was 9.95%.
With `CC(=O)N(C(C)=O)C(CS)C(=O)O` (stereo unspecified), the growth inhibition in test [1] is 4.1%; in test [2], -11.8%; in test [3] it was 2.85%; in test [4], 14.8%; in test [5], 9.05%; in test [6] it was 2.6%.
Take `COc1ccc2c(CCn3ccccc3=O)cccc2c1`: the growth inhibition in test [1] is -13.3%; in test [2] it was -8.5%; in test [3] it was 7.55%; in test [4] it was -13.9%; in test [5], 44.9%; in test [6], -11.2%.
`Cc1cc(NC(=O)NCCCCCCNC(=O)Nc2cc(C)on2)no1`: the growth inhibition is 4.95% in test [1]; 1.2% in test [2]; 1.7% in test [3]; -7.75% in test [4]; 14.6% in test [5]; 0.35% in test [6].
